Common to all, as to set-up: scale not given: direction of the effect not stated beside the values
In assay [1] the target is Protein translocase subunit SecA (Escherichia coli (strain K12)) (UniProt P10408). The experiment in a line: Assay to Identify E. coli SecA ATPase Inhibitors. The format is functional. The following applies: 30 µM.
Assay [2] concerns the target T1, Ubiquitin-activating enzyme e1, putative (Leishmania donovani (strain BPK282A1)) (UniProt E9BSI1).
T1 sequence (whole entry): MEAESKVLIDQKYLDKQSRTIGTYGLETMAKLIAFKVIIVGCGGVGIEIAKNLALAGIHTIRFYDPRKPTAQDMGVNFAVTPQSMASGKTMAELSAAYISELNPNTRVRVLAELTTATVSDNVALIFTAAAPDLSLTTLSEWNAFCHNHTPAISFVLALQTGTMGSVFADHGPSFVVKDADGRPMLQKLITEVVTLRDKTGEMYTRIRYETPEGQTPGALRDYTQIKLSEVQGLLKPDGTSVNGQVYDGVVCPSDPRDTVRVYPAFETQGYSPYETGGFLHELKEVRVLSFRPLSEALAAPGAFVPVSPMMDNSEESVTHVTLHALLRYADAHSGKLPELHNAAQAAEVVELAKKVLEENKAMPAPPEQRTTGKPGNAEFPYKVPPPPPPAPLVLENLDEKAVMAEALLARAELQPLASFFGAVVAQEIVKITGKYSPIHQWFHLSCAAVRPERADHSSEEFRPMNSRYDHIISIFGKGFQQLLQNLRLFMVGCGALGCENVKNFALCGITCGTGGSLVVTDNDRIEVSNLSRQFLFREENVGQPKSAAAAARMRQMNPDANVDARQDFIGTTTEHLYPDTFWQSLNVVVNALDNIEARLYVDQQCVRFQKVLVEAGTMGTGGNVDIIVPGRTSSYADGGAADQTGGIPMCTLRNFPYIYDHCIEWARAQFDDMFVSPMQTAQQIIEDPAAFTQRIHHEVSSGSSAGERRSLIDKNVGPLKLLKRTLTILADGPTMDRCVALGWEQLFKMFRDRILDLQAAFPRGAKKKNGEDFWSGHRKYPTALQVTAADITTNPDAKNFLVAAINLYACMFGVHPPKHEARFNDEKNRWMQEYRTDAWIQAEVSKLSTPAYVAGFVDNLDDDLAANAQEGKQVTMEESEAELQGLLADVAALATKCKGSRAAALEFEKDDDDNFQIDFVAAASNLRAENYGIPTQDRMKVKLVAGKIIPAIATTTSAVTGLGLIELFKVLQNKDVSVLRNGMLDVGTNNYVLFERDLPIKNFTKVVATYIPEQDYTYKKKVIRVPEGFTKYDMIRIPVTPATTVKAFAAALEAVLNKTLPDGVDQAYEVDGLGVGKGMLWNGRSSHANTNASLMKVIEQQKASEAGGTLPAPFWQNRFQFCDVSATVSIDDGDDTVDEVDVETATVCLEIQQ
As to the kind of experiment: Leishmania donovani Ubiquitin Activating Enzyme (LdE1). The following applies: 30 µM. The format is functional.

The target of assay [3] is AMP-activated protein kinase, AMPK (Homo sapiens) (UniProt P54646+O43741+P54619+Q9UGJ0+Q9Y478+Q13131+Q9UGI9). The experiment in a line: AMP-dependent Kinase enzyme assay. An in vitro enzyme assay that detects ADP turnover that is directly proportional to AMPK activity. This uses naive AMPK that is activated during the assay with MK-8722. Format: functional. The following applies: 30 µM.

Assay [4] addresses Sialic acid-binding Ig-like lectin 9 (Homo sapiens) (UniProt Q9Y336). As to the kind of experiment: Hs-Siglec9 ALPHAscreen SOP 20170721. The following applies: 10 µM.
A further assay concerns Trypanosoma cruzi. The experiment in a line: Trypanosoma cruzi phosphomannomutase and mannose-1-phosphate guanylyltransferase assay. The following applies: 10 µM. The format is functional.
In assay [5] the target is T2, Arginase-2, mitochondrial (Homo sapiens) (UniProt P78540).
T2 sequence (whole entry): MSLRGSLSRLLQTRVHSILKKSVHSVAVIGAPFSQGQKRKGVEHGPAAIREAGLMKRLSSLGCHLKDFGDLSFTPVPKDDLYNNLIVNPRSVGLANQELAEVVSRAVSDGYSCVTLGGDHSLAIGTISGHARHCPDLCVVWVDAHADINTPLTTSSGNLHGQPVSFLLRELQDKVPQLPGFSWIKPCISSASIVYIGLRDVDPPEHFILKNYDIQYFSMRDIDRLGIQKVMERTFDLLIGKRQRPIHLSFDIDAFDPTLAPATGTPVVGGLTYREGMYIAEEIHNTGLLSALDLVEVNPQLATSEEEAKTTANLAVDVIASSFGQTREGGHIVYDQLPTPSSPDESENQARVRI
The experiment in a line: in vitro enzyme assay to detect the production of urea directly proportional to the activity of Arginase II. Note: in the data most compounds retested in dose-response had high values. The format is functional. The following applies: 33.3 µM.

In assay [6] the target is T3, Proteasome subunit beta (Trypanosoma cruzi) (UniProt O96673).
T3 sequence (whole entry): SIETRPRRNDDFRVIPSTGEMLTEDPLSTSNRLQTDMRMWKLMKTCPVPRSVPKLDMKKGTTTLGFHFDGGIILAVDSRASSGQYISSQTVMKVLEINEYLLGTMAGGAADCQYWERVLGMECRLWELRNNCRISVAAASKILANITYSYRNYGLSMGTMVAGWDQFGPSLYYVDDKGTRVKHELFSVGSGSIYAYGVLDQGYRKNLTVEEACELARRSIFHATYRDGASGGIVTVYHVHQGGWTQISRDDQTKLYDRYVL
As to the kind of experiment: Trypanosoma cruzi proteasome chymotrypsin-like activity (TcProtChymo) assay. Note: in the data most compounds retested in dose-response had high values. Format: functional. The following applies: 9.37 µM.

The species named for the next assay is Homo sapiens. As to the kind of experiment: To identify inhibition of the IFN signalling (Jak-Stat) pathway via expression of an eGFP reporter gene under the control of an IFN-stimulated response element (ISRE) containing MxA promoter. Format: functional. The following applies: 30 µM.
Assay [7] has as its target T4, Tyrosyl-tRNA synthetase, putative (Trypanosoma cruzi (strain CL Brener)) (UniProt Q4DSP6).
T4 sequence (whole entry): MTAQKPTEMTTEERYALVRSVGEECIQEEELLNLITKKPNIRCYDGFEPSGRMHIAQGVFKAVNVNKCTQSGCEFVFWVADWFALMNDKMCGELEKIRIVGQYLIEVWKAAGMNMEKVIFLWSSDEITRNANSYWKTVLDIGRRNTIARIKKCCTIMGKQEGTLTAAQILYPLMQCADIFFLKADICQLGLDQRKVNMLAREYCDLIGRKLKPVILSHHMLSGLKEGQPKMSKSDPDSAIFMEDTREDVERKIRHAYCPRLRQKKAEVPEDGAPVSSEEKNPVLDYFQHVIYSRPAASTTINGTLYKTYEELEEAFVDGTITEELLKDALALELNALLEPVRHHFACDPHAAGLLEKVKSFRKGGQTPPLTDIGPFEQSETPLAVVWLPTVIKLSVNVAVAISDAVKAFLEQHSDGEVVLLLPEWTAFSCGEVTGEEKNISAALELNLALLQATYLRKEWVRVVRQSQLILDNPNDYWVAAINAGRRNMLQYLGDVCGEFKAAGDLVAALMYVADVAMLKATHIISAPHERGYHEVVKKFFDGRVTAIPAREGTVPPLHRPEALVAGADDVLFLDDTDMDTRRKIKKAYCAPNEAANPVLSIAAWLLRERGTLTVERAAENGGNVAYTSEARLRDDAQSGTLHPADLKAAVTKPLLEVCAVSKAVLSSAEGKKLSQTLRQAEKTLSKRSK
The experiment in a line: Trypanosoma cruzi tyrosyl tRNA synthetase (TcYRS) _High Tyrosine SOP. Note: in the data most compounds retested in dose-response had high values. The format is functional. The following applies: 30 µM.

The target of assay [8] is T4, Tyrosyl-tRNA synthetase, putative (Trypanosoma cruzi (strain CL Brener)). As to the kind of experiment: Trypanosoma cruzi tyrosyl tRNA synthetase (TcYRS) SOP. Format: functional. The following applies: 30 µM.
The target of assay [9] is Chromo domain-containing protein 1 (Saccharomyces cerevisiae (strain ATCC 204508 / S288c) (Baker's yeast)) (UniProt P32657). As to the kind of experiment: ScCHD-1 Enzyme Inhibition Assay. Note: in the data most compounds retested in dose-response had high values. Format: functional. The following applies: 30 µM.

For some of these results: Measured potencies and affinities stand elsewhere.

Sialic acid-binding Ig-like lectin 9 (Homo sapiens), sequence (Q9Y336 whole entry): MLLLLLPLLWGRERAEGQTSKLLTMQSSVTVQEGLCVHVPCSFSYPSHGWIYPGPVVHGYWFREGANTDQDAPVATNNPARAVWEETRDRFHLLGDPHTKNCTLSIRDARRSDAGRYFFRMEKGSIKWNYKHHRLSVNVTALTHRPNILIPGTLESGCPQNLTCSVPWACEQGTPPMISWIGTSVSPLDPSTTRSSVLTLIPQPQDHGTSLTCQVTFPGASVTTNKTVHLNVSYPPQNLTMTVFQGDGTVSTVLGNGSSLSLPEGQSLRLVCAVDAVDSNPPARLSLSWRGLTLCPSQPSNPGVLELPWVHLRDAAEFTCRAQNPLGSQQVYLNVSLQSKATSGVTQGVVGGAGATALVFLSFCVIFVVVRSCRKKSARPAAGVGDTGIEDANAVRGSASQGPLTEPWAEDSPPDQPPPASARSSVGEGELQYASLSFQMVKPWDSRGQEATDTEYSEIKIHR
Protein translocase subunit SecA (Escherichia coli (strain K12)), sequence (P10408 whole entry): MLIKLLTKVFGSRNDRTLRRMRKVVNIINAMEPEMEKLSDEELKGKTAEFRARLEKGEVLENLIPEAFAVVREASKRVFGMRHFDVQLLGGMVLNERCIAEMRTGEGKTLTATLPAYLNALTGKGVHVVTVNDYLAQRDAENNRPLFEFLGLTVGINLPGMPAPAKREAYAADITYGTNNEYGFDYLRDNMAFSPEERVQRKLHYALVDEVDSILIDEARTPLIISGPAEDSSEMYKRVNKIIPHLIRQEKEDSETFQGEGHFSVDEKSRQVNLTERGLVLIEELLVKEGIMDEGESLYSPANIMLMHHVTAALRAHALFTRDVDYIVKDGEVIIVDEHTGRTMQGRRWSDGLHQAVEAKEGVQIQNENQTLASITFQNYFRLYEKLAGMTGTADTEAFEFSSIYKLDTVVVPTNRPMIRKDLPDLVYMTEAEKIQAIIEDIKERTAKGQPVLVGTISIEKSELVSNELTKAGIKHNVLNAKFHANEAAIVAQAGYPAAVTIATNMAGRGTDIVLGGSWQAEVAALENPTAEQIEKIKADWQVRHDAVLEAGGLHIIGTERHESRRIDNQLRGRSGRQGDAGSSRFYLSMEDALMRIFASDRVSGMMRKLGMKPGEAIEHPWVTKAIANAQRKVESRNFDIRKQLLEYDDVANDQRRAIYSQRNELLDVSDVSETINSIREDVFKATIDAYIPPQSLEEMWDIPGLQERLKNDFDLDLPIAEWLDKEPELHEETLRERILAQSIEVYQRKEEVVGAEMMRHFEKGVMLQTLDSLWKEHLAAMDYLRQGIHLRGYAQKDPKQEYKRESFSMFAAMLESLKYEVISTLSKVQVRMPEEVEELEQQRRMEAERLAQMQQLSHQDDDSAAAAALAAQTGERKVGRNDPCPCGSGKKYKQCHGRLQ
Chromo domain-containing protein 1 (Saccharomyces cerevisiae (strain ATCC 204508 / S288c) (Baker's yeast)), sequence (P32657 whole entry, the tested form may be a part): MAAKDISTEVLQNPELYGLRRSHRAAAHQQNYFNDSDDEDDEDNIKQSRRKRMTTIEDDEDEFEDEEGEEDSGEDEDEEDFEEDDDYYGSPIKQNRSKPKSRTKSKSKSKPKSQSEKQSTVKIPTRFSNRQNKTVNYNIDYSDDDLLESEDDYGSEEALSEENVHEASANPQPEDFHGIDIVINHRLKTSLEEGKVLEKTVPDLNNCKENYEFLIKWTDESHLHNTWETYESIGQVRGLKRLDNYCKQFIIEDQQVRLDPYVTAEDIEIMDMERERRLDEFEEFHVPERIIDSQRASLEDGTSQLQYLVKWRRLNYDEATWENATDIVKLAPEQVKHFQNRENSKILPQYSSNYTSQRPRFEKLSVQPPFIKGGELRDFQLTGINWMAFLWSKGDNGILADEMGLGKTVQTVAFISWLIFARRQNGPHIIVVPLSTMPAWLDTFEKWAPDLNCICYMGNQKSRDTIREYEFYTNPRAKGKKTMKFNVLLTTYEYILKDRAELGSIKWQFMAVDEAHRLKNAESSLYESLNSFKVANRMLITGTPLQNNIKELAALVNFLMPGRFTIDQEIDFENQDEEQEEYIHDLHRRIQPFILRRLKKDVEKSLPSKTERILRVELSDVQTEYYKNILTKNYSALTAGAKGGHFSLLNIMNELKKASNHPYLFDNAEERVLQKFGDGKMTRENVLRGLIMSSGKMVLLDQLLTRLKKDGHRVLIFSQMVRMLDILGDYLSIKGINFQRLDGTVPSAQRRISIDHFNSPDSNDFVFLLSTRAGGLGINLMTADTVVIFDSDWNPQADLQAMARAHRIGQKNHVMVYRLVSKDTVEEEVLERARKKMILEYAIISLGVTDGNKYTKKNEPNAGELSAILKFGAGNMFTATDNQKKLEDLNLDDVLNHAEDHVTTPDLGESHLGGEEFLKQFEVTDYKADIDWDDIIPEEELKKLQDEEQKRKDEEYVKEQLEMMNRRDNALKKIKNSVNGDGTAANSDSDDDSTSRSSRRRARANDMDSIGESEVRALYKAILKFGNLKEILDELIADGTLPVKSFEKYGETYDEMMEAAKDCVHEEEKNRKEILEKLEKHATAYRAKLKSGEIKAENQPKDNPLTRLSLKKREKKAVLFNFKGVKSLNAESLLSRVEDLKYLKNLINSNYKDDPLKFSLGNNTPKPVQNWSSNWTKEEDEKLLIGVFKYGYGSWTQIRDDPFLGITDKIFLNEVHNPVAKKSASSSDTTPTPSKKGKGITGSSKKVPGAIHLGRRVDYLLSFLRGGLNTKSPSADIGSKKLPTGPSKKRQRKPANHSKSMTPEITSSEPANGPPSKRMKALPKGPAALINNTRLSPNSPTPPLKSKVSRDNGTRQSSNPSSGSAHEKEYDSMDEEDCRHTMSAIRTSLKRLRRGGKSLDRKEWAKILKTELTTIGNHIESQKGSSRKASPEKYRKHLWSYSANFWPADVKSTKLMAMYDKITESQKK

With `Cc1cc(CN2CCN(c3ccc4nncn4n3)C(C)C2)no1` (stereo unspecified), the Percent Effect in assay [1] was -6.67%; in assay [2], 20.8%; in assay [3] it was -6.96%; in assay [4], 14.4%; in the assay on Trypanosoma cruzi it was 5.8%; in assay [5], 4.63%. For the same compound, the Percent Effect was 11.2% in assay [6]; 19.6% in the assay listed under Homo sapiens; 9.71% in [7]; 21.9% in assay [8]; -10.9% in [9].

Turning to `CCN(Cc1nc2c(cnn2C)c(=O)[nH]1)c1ccc(OC)c(OC)c1`, the Percent Effect in assay [1] is -2.86%; in assay [2], 24.1%; in [3] it was 14.9%; in assay [4], -0.321%; in the assay on Trypanosoma cruzi, 0.513%; in assay [5], -2.8%. For the same compound, the Percent Effect in [6] was 23.3%; in the assay filed under Homo sapiens, 27%; in [7] it was 9.38%; in assay [8], 20.2%; in assay [9], -22.5%.

On to `NCc1cnn(-c2ccccc2C(=O)NCc2ccncc2)c1`, for which the Percent Effect was -3.81% in assay [1]; 6.76% in assay [2]; 13.5% in [3]; -2.83% in [4]; -2.96% in the assay with Trypanosoma cruzi; -0.232% in assay [5]. Further, the Percent Effect is 6.08% in assay [6]; 6.53% in the assay listed under Homo sapiens; 3.23% in assay [7]; 11.7% in assay [8]; -5.06% in [9].

For the compound `CCOC(=O)c1sc2ccsc2c1CN`, the Percent Effect was -2.04% in assay [1]; -5.41% in assay [2]; -6.96% in assay [3]; -0.173% in [4]; -5.29% with Trypanosoma cruzi; 3.88% in assay [5]. The Percent Effect in assay [6] was -7.36%; in the assay filed under Homo sapiens, 20.9%; in [7] it was 0%; in assay [8], -1.22%; in [9] it was 5.83%.

In the case of `c1cn(Cc2nnc(C3CCN(c4nccs4)CC3)n2C2CC2)cn1`, the Percent Effect in assay [1] was -3.22%; in assay [2], 16%; in assay [3] it was 0.541%; in assay [4] it was 19.9%; with Trypanosoma cruzi it was 4.77%; in assay [5] it was 13%. The Percent Effect in assay [6] stood at 9.59%; in the assay listed under Homo sapiens, 7.24%; in assay [7], 7.1%; in [8], 8.64%; in assay [9], 90.7%.

`Cc1nnc2n1CCN(Cc1csc(CC(=O)N(C)C)n1)C2`: the Percent Effect is -4.68% in assay [1]; 10.8% in assay [2]; -6.55% in [3]; 9.69% in [4]; -1.21% in the assay on Trypanosoma cruzi; -2.03% in assay [5]. Besides, the Percent Effect in assay [6] worked out at 3.77%; in the assay listed under Homo sapiens, 9.18%; in assay [7] it was 5.94%; in assay [8], 13.4%; in [9], 0.846%.

Take `Cc1cc(-c2cnc(N3CCCC(C)C3)nc2-c2cccnc2C)on1` (stereo unspecified): the Percent Effect in [1] was -7.33%; in assay [2], 1.35%; in [3], 6.26%; in [4], -5.16%; with Trypanosoma cruzi it was -5.93%; in assay [5], -5.34%. The Percent Effect is 8.74% in assay [6]; 59.4% in the assay listed under Homo sapiens; -8.6% in [7]; -3.9% in assay [8]; -22.2% in [9].

Consider `O=C([C@@H]1CC[C@@H]2[C@@H](CCN2Cc2cccc(F)c2)O1)N1CCCCO1`, for which the Percent Effect in assay [1] was 3%; in [2] it was -34.7%; in assay [3], 4.08%; in assay [4] it was 2.78%; in the assay on Trypanosoma cruzi, -3.28%; in [5], -52.5%. Moreover, the Percent Effect was 9.23% in assay [6]; 16.6% in the assay filed under Homo sapiens; 2.08% in [7]; 22.5% in assay [8]; -4.83% in assay [9].

Consider `O=C(Cc1ccc2c(c1)CCC2)NCCNc1ncccn1`, for which the Percent Effect was -2.76% in assay [1]; 21.1% in [2]; 0.848% in assay [3]; 1.21% in assay [4]; 2.89% with Trypanosoma cruzi; 3.96% in assay [5]. The Percent Effect in assay [6] is 18.4%; in the assay listed under Homo sapiens, -17.3%; in assay [7] it was 6.4%; in [8], 30.9%; in assay [9] it was -10.6%.

Turning to `COCC1CN(Cc2cc(C)on2)Cc2cn(C)nc21` (stereo unspecified), the Percent Effect in [1] was -1.68%; in [2], 8%; in assay [3] it was 1.48%; in assay [4] it was 12.2%; in the assay on Trypanosoma cruzi, -0.965%; in assay [5] it was -24.2%. Besides, the Percent Effect in assay [6] was 9.06%; in the assay filed under Homo sapiens, -11%; in assay [7] it was 6.25%; in [8], 10%; in assay [9] it was -4.54%.

In the case of `O=C(c1ccccc1-c1ccccc1)N1CCOC2(CNCCOC2)C1` (stereo unspecified), the Percent Effect in [1] is -2.01%; in assay [2], 8.11%; in assay [3], -0.846%; in [4], 7.99%; in the assay on Trypanosoma cruzi, 0%; in [5], 4.76%. For the same compound, the Percent Effect is 17.9% in [6]; 1.86% in the assay listed under Homo sapiens; 5.82% in assay [7]; 14.6% in [8]; -1.37% in [9].

The record behind these values is ChEMBL document CHEMBL3988442, “University of Dundee, Small-Polar-MMV Screening Library” (2021).
